# Bioassay records from PubChem.
# The list is not random: actives were taken first. Their share in the collection is about 6%.
# D1 potentiator = human D1 dopamine receptor positive modulation; 360,000 compounds, 0.036% hits; HEK293 TREx D1 cells, calcium flux, dopamine EC20 potentiation; P21728; potentiation, % at 10 µM; in the data active = potentiation above about 30%; also: 0% is about no effect
# DRD3 agonist = activates the human D3 dopamine receptor. P35462. D3R DiscoveRx beta-arrestin cells, luminescence, 90 min. max activation, %. 410,000 compounds, 0.58% hits. AID 652048; in the data active = max activation above about 30%; also: 0% is about no effect
# Target sequence (P35462 whole entry, looked up): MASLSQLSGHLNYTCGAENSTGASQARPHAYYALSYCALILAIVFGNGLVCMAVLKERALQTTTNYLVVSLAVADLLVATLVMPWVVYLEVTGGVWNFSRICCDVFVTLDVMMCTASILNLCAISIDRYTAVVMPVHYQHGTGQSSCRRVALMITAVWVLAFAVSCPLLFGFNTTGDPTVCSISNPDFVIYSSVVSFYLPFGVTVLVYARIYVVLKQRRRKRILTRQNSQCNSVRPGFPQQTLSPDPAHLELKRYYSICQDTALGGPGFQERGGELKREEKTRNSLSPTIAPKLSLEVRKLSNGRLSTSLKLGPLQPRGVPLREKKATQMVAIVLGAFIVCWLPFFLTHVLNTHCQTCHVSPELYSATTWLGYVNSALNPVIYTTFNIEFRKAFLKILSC
#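 Cells at 1500/well, incubated overnight, then treated with pinned compounds (dopamine as control) for 90 min at 37 degrees C. DiscoveRx reagent added for 30 - 60 minutes at room temperature; luminescence read.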
# D3 antag = antagonists of human D3 dopamine receptor; D3R cells, DiscoveRx beta-arrestin luminescence, antagonist mode; stronger effect = lower value; 360,000 compounds, 2.5% hits; max response, negative = inhibition, %; in the data active = max response below about -50%; inconclusive = no clear call, values can overlap the other calls; also: % is scaled to controls: 0 for no effect and ±100 for the full control effect
#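 Cells expressing the human receptor were seeded at 1500 cells/well, incubated overnight at 37 degrees C in 5% CO2, then exposed to library compounds with dopamine controls for 90 minutes at 37 degrees C before luminescent detection.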
# D1 ag = human D1 receptor agonism; P21728; HEK293 T-REx D1 cells, calcium flux, agonist mode; activation, % at 2 µM; 360,000 compounds, 1% hits; AID 504660; in the data active = activation above about 30%; also: 0% is about no effect
#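 Tetracycline-induced HEK293 TREx D1 cells, force-coupled to calcium signalling, were dye-loaded with a no-wash calcium kit. Compound was pin-added after a 10 s baseline. Fluorescence was read kinetically at 1 cycle/s for 180 s, with calcium rises flagged as agonism.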
# D1 antagonist = antagonists of human D1 dopamine receptor; HEK293 TREx D1 cells, calcium flux, dopamine EC80; stronger effect = lower value; activity change, negative = inhibition, % at 10 µM; 360,000 compounds, 3.2% hits; in the data active = activity change below about -30%; also: % is scaled to controls: 0 for no effect and ±100 for the full control effect
#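 Compound effects on dopamine-evoked calcium signalling were measured in tetracycline-induced HEK293 Trex D1 cells. Dopamine at EC80 followed a 180 s compound pre-read, and fluorescence was tracked kinetically for 180 s more.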
# Active calls of the source: *; u = inconclusive; x = no result shown.
SMILES,D1 potentiator,DRD3 agonist,D3 antag,D1 ag,D1 antagonist
O=C(N=C1SCC(=O)N1c1ccccc1Cl)c1ccco1,-12.9,3.6,39.8,7.1,-32.5*
Clc1cccc(CN2CCc3c([nH]c4ccccc34)C2)c1,-7.0,-21.3,-58.9*,2.7,2.6
Cc1csc(SCC(=O)c2cc(C)n(Cc3cccs3)c2C)n1,-1.1,0.9,47.3,11.2,-16.8
COC(=O)NCC(C)OC(=O)Nc1ccc(Cl)cc1 (stereo not given),0.6,-5.3,-26.2,0.9,2.0
COc1cc(-c2nnc(COC(=O)c3nn(CC(C)C)c(=O)c4ccccc34)o2)cc(OC)c1OC,1.3,55.6*,43.4,4.8,-8.1
Cc1cccc(C)c1Nc1nnc(SC/C(O)=C(\C#N)c2nc3ccccc3[nH]2)s1,0.1,18.3,5.3,3.1,-22.3
CCN(CC)CCCNC(=S)N1CCN(c2nc(-c3ccc(F)cc3)cs2)CC1,-12.7,-7.2,-52.2*,43.3*,-45.7*
CCOc1ccc(NC(=O)c2cnc(N3CCCC3)nc2C)cc1,0.8,8.8,x,0.6,-16.8
CC[C@]1(C(=O)OC)[C@H]2C(=O)N(C)C(=O)[C@H]2[C@H]2CN(C)C(=NC)N21,x,-21.0,-20.8,x,x
CC(=O)c1cccc(-n2c(=O)c3c4c(sc3n(Cc3cccc(C)c3)c2=O)CN(C(C)=O)CC4)c1,0.3,-2.9,x,-0.1,-6.0
Fc1ccc(CNC(=S)Nc2ccc(Cl)cc2Cl)cc1,-11.9,0.6,8.6,24.1,-37.8*
CN1CCc2c(sc3c2C(=O)NC(c2ccc4c(c2)OCO4)N3)C1 (stereo not given),-0.1,-17.0,-126.1*,10.7,11.4
O=C(CCC1CCCC1)N1CCc2c([nH]c3ccccc23)C1c1ccc(Cl)cc1 (stereo not given),-2.4,-12.4,x,0.3,-3.2
CCOc1ccc(NC(=O)NCc2cccn2Cc2ccccc2)cc1,-3.6,1.6,x,0.1,-0.6
CCN(CC)CCCNC(=S)N1CCN(c2nc3ccccc3n2CC)CC1,-10.9,-17.9,u,1.3,-34.8*
O=C(C=Cc1ccccc1)c1cccs1,x,4.2,-2.5,x,x
Cc1ccc(CC(C)(O)CC(C)(O)Cc2ccc(C)cc2)cc1 (stereo not given),x,1.0,1.4,x,x
CCC(CC)c1nn2c(=O)cc(COc3ccc(NC(=O)c4cccc(Cl)c4)cc3)nc2s1,-3.2,2.2,x,2.5,5.2
Cc1c(Cl)cccc1NC(=O)Cn1c(=O)nc(-c2ccccc2)c2ccccc21,-0.3,1.6,x,6.6,-3.7
C=CCOc1ccccc1CNCCCN1CCOCC1,-6.0,-14.4,-59.1*,3.8,-11.2
CC[n+]1ccc(C)c2cc(P(=O)(c3ccccc3)c3ccccc3)ccc21,-1.8,-28.5,-57.8*,3.1,-15.8
CCOc1cc(/C=C(\C#N)C(=O)Nc2ccc(C)cc2)ccc1OCc1cc(=O)n2nc(CC)sc2n1,-1.6,48.0*,x,1.9,16.7
COc1cc([N+](=O)[O-])cc(/C=N/NC(=O)Cn2nc(C)cc2C)c1O,-12.9,-25.4,-59.9*,0.8,-12.0
Cn1c(N)c(C(=O)COC(=O)c2cccc(S(=O)(=O)N3CCCCC3)c2)c(=O)n(C)c1=O,0.2,2.6,-2.1,-1.1,0.3
CCOC(=O)[C@H](CCc1ccccc1)N[C@H]1CCCN2CCC[C@@H](C(=O)O)N2C1=O,x,-11.3,x,x,x
SMILES,D1 potentiator,DRD3 agonist,D3 antag,D1 ag,D1 antagonist
Cc1ccccc1OCC(=O)Nc1ccc(S(=O)(=O)N(Cc2ccccc2)c2ccccc2)cc1,0.9,-10.4,x,4.5,-50.5*
O=C(COC(=O)C1(c2ccccc2F)CCCC1)NC1CCS(=O)(=O)C1 (stereo not given),-2.1,-5.1,-61.8*,3.2,14.9
N#Cc1ccc(S(=O)(=O)N2CCN(Cc3cccs3)CC2)cc1,-4.5,-2.1,-9.4,-0.7,-63.6*
N=c1sccn1CC(=O)Nc1cc(Cl)ccc1Oc1ccccc1,-2.2,-0.4,u,55.5*,-10.6
COc1cc(OC)c(NC(=O)CN2CCCN(Cc3ccccc3C)S2(=O)=O)cc1Cl,-0.3,-2.1,x,-0.8,8.4
COc1ccc(S(=O)(=O)c2cn(CC(=O)Nc3ccccc3)c3ccc(Cl)cc3c2=O)cc1,1.4,1.7,x,6.2,-44.8*
CC(=O)c1c(C)[nH]c(C(=O)COC(=O)c2ccc(C)s2)c1C,x,38.7*,38.2,x,x
CCOc1ccc(NC(=O)CSc2nc(C)c(C(=O)Nc3ccccc3)c(-c3ccc(Cl)cc3)c2C#N)cc1,-0.7,-0.6,x,2.1,-20.3
CC(C)[C@H](Nc1ccc(S(=O)(=O)N2CCOCC2)cc1[N+](=O)[O-])C(=O)OCC(=O)N(C(C)C)C(C)C,-2.7,3.4,6.6,2.7,-10.8
COC(=O)C1(C(=O)OC)c2ccccc2N(S(=O)(=O)c2ccc(C)cc2)C1CC(=O)c1ccccc1 (stereo not given),x,5.6,19.2,x,x
CCc1cc2cccc(C)c2nc1SCC(=O)c1ccc(NC(C)=O)cc1,12.2,81.1*,42.6,4.3,-2.0
COc1ccc(/C=N/n2c(=S)n(C)c3ccccc32)cc1OC,0.8,63.1*,47.0,-0.3,x
O=C(Cc1nnc(CNC(=O)c2ccccc2)s1)Nc1ccc(C(F)(F)F)cc1Cl,-0.7,x,x,0.4,4.0
O=C(c1ccccc1)C1CCN(C(=O)c2ccco2)CC1,59.2*,2.6,-2.5,2.2,-3.0
Cc1nc(-c2ccccc2)sc1CCNC(=O)C(=O)Nc1ccc2c(c1)OCCO2,0.5,6.7,x,6.9,-45.4*
CCCCN(CC)Cc1c(O)ccc2c(-c3ccccc3)cc(=O)oc12,-9.7,-1.5,1.5,-0.7,-27.5
O=C(Nc1ccc(C(F)(F)F)cc1)c1cnc(N2CCN(c3ccccn3)CC2)c2ccccc12,-4.6,16.3,35.1,1.5,-11.5
C=CCN1C(=O)/C(=C/c2ccc(N(C)C)cc2)S/C1=N\c1nnc(CC)s1,2.5,x,x,167.3*,-27.0
CCOc1cc(/C=N/n2c(COc3ccccc3)n[nH]c2=S)ccc1O,-4.0,-1.3,-8.1,102.5*,0.1
COc1cccc(NC(=O)CN(C)C(=O)/C=C/c2ccc3ccccc3n2)c1,3.3,-15.9,-13.3,-1.3,-46.0*
COc1ccc(CCNC(=O)COc2ccc(-c3ccc(C)cc3)cc2)cc1OC,-1.4,26.5,21.1,2.1,-30.9*
Cn1nnnc1SCCNCc1ccc(OCc2ccccc2)cc1,-1.1,-12.4,x,10.9,1.8
Cc1nc2scc(-c3ccccc3)c2c(=O)n1N=C1C=CC(=O)C=C1,-5.0,-18.3,-82.6*,3.2,-10.0
Cc1ccc(C)c(N2CCN(C(=O)CCc3nc(-c4ccccc4C(F)(F)F)no3)CC2)c1,x,38.7*,108.2,x,x
